“And” between values parts separate entries of the source, which are not always exact repeats. Equal values may be shown once. The whole screen tested about 16,000 compounds, of which about 5,700 (36%) were called active. Another 24% or so got no clear call; they are omitted. This is one part of the list. A number with no mark means an inactive call. Calls follow the shape of the dose curve; as a rule, active = well fitted curve in the direction sought with a large enough effect; inconclusive = small, poorly fitted or top-dose-only effect, or effect the other way; inactive = no such curve, though single readings can be large or run the other way.
Molecular target: Cytochrome P450 1A2 (Homo sapiens) (UniProt P05177)
Sequence (P05177 whole entry, looked up): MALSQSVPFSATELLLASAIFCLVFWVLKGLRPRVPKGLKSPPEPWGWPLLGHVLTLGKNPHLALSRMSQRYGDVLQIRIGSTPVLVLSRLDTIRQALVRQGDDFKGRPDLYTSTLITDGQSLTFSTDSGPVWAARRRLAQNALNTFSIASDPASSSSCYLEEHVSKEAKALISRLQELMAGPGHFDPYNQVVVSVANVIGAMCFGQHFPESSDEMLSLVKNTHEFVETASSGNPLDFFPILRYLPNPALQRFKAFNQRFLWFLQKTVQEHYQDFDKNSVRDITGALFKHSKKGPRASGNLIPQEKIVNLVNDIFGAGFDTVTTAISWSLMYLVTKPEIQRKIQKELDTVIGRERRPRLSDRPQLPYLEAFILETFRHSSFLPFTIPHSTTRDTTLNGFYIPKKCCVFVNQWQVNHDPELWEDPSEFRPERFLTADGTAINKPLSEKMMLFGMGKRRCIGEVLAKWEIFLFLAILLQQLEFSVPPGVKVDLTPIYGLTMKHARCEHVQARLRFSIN
Assay: Cytochrome panel assay with activity outcomes
Conditions: recombinant CYP, pro-luciferin dealkylation, luminescence, p450-cyp1a2; series mostly up to 57.1 µM; activity, negative = inhibition: at the top concentration
% is scaled to controls: 0 for no effect and ±100 for the full control effect.

Structure (SMILES) | activity, negative = inhibition | AC50
NNC(=O)c1ccc(O)cc1 | -20.8% | 
O[Si@](CCCN1CCCCC1)(c1ccc(F)cc1)C1CCCCC1 |  | inactive
NC(N)=Nc1ccc2[nH]c3c(c2c1)C[C@]1(O)[C@@H]2Cc4ccc(O)c5c4[C@]1(CCN2CC1CC1)[C@H]3O5 | 9.9% | 
N[C@@H](CP(=O)(O)O)C(=O)O | -12.6% [at 11.4 µM] | 
NCCc1ccc(O)cc1 | -14.6% | 
c1ccc(N2CC3(CCNCC3)C2)cc1 | 3.8% | 
Cc1cc(=O)n(-c2ccccc2)n1C | -12.9% [at 25.6 µM] | 
NC(=NCCc1ccc(I)cc1)SCCCc1cnc[nH]1 |  | 15.8 µM (active)
Clc1cccc(N2CCNCC2)c1 |  | 15.8 µM (active)
CC(C)[C@@]1(NC(=O)[C@@H]2C[C@H]3c4cccc5[nH]cc(c45)C[C@@H]3N(C)C2)O[C@@]2(O)[C@H]3CCCN3C(=O)[C@H](Cc3ccccc3)N2C1=O | -4.49% | 
C(#CCN1CCCC1)CN1CCCC1 | 1.87% [at 25.6 µM] | 
O=C(Nc1cccc(C(F)(F)F)c1)c1cccn(Cc2ccc3c(c2)OC(F)(F)O3)c1=O |  | 3.16 µM (active)
O=[As](O)(O)c1ccc(N=Nc2ccc([As](=O)(O)O)cc2)cc1 | -13.9% [at 11.4 µM] | 
C[C@@H]1O[C@H](OC2[C@@H](O)[C@H](O)C(O)[C@H](O)[C@H]2O)[C@@H](N)C[C@@H]1N=C(N)C(=O)O (stereo not given in full) | 1.22% [at 2.29 µM] | 
CN1CCN(c2ccc3ccccc3n2)CC1 |  | 10 µM (active) and 3.16 µM (active)
CN1[C@@H]2CC[C@H]1CC(O)C2 (stereo not given in full) | -12.5% [at 25.6 µM] | 
COc1cc(C(=O)OC2C[C@H]3CC[C@@H](C2)N3C)ccc1O (stereo not given in full) | -0.206% [at 25.6 µM] | 
CC(C)C(=O)CP(=O)(O)O | -6.25% [at 11.4 µM] | 
O=C(Cn1ncc2ccsc2c1=O)N1CCC2(CC1)OCCO2 | -10% | 
O=[N+]([O-])c1ccc(N2CCNCC2)cc1NCC1CCCO1 (stereo not given) |  | 1.41 µM (active)
c1csc(CN2CCC3(CCNCC3)CC2)n1 | 2.27% | 
CN1C(=O)CCS(=O)(=O)[C@H]1c1ccc(Cl)cc1 | -10.6% | 
CCCCC/C=C\C/C=C\C/C=C\C/C=C\CCCC(=O)NCC(=O)O | -16.2% | 
N[C@H](Cc1o[nH]c(=O)c1Cl)C(=O)O | -9.1% | 
C(=NC12CN3CN(CN(C3)C1)C2)c1cccs1 | 3.17% | 

Structure (SMILES) | activity, negative = inhibition | AC50
C/C(=C\C=C/[C@@H](C)C(=O)O)[C@H]1CN[C@H](C(=O)O)[C@@H]1CC(=O)O | -14.8% | 
CN1CC[C@@]2(CCCN(C(=O)c3ccco3)C2)C1 | 7.97% | 
CC(C)c1ccc(C(c2c(O)c3ccccc3oc2=O)c2c(O)c3ccccc3oc2=O)cc1 | -18.8% [at 2.29 µM] | 
CCCN1CCC[C@H](c2cccc(C#N)c2)C1 | -12.2% | 
Clc1cnc(Oc2ccc(Oc3ncc(Cl)cc3Cl)cc2)c(Cl)c1 | -12.7% | 
CCC(=Nc1cc(OC)ccc1OC)c1c(O)[nH]c(=O)[nH]c1=O |  | 14.1 µM (active)
COc1ccc2c(c1)CCC1[C@@H]2CCC2(C)[C@@H](NCCCCCCN3C(=O)C=CC3=O)CC[C@@H]12 (stereo not given in full) | -3.16% | 
C[N+](C)(C)[C@H](Cc1c[nH]c(=S)[nH]1)C(=O)O | -18.9% [at 11.4 µM] | 
CC(C)(C)CC(=O)NC(=S)Nc1ccccc1C(F)(F)F |  | 11.2 µM (active)
CCC12C=CCN3CCC4(c5cc(Br)c(OC)cc5N(C)C4C(O)(C(=O)OC)C1OC(C)=O)C32 (stereo not given) | -4.2% | 
CN(N=O)C(=O)N[C@H]1C(O)OC(CO)[C@@H](O)[C@H]1O (stereo not given in full) | -13.1% | 
CCN(CC)c1ncnc2c1ncn2[C@@H]1O[C@@H](COP(=O)(O)OP(=O)(O)C(Br)(Br)P(=O)(O)O)[C@H](O)[C@@H]1O | 2.91% | 
CC(C)CN1CC2(CCN(C(=O)c3ccncc3)CC2)C1 | -7.67% | 
CN1[C@@H](C[C@@H](O)c2ccccc2)CCC[C@@H]1C[C@H](O)c1ccccc1 |  | 5.01 µM (active)
CC(N)Cc1ccccc1Sc1ccc(O)cc1 (stereo not given) | -12.6% | 
COC(=O)CN1CN(c2ccccc2)C2(CCN(Cc3ccc4ccccc4c3)CC2)C1=O |  | inactive
CC(C)[C@]1(O)[C@@H](OC(=O)c2ccc[nH]2)[C@]2(O)[C@@]3(C)C[C@@]4(O)O[C@@]5([C@H](O)[C@@H](C)CC[C@]35O)[C@]2(O)[C@]41C | -17.2% [at 2.29 µM] | 
C[C@H]1CC[C@@]2(NC1)O[C@@H]1C[C@@H]3[C@@H]4CC=C5C[C@@H](O)CC[C@]5(C)[C@@H]4CC[C@]3(C)[C@H]1[C@@H]2C | -1.04% [at 11.4 µM] | 
O=C(c1ccccc1F)c1cn(Cc2ccccc2)c2ccccc12 |  | 7.08 µM (active)
O=C(O)[C@@H]1C[C@H]1[C@@H](NP(=O)(c1ccccc1)c1ccccc1)c1ccccc1 | -1.59% | 
Cc1cc(C)nc(NC2=NCCS2)n1 |  | 12.6 µM (active)
COc1cc(OC)c(/C=C2/C(=O)Nc3ccccc32)c(OC)c1 |  | 0.501 µM (active)
CCCCCCCCCOc1ccc2[nH]cc(CCN)c2c1 |  | 0.0398 µM (active)
N[C@@H](Cn1ccc(=O)n(Cc2ccc(C(=O)O)cc2)c1=O)C(=O)O | -15.7% | 
CC(C)c1ccc2c(c1)c(SC(C)(C)C)c(CC(C)(C)C(=O)O)n2Cc1ccc(Cl)cc1 |  | 25.1 µM (active)
